An excerpt weighted towards active compounds, which were near 1.4% of everything screened.
E coli Lon inh – inhibitors of E. coli Lon protease, primary screen, biochemical, fluorescence polarization. 0.42% of 360,000 active. P0A9M0. inhibition, % at 7.94 µM. purified E. coli Lon protease; in the data active = inhibition above about 13%, passing the limit was not always enough
MCL1 BIM primary – inhibitors of MCL1 binding to BIM-BH3, primary screen, biochemical, fluorescence polarization. Induced myeloid leukemia cell differentiation protein Mcl-1 (Homo sapiens), Q07820. GST-MCL1 / FITC-Bim-BH3 fluorescence polarization. inhibition, % at 10.9 µM. 0.68% of 320,000 active. AID 2057, 2009;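 active = inhibition above the mean inhibition of all tested compounds plus 3 SD, set per campaign, cut at about 40% in these data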;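 note: higher means more loss of mP so more displacement of Bim peptide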
Bcl-xL primary – inhibitors of human Bcl-xL, primary screen, biochemical, fluorescence polarization, HTS. Bcl-2-like protein 1 (Homo sapiens), Q07817. GST-Bcl-xL / FITC-Bim BH3 peptide fluorescence polarization. inhibition, % at 10.9 µM. 0.7% of 320,000 active. AID 2129, 2009;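 active = inhibition above the mean of all tested compounds plus 3 SD, cutoff set per campaign, cut at about 30% in these data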;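 note: inhibitors lower millipolarization by displacing the labeled peptide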
EBV gp42 inh – Epstein-Barr virus gp42 inhibitors, primary screen, biochemical, uHTS, fluorescence polarization | Fluorescence polarization binding assay, mP read-out | inhibition, % (tested at 21.74 µM) | 0.42% of 220,000 active | AID 1085, 2008; in the data active = inhibition above about 50%
Target sequence (Q1HVG2 whole entry, looked up): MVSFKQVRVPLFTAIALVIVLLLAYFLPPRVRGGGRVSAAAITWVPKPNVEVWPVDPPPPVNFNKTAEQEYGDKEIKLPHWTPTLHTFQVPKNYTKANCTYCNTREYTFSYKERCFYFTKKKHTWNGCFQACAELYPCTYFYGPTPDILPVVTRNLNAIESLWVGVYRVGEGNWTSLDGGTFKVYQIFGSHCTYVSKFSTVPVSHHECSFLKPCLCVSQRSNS
MEX-5 binding – MEX-5 zinc finger RNA-binding disruptors – biochemical, C. elegans, fluorescence polarization, MLPCN library, primary screen; activity score (negative = inhibition of binding), % at 10 µM; 0.38% of 300,000 active; AID 1832, 2009; Zinc finger protein mex-5 (Caenorhabditis elegans), Q9XUB2; MEX-5/FITC-TCR2 RNA binding; hits give low values;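 active = inhibition past about -25% in most replicates, and total fluorescence under double the plate's negative control median, limit read from the data; inconclusive = replicates evenly split on the limit, or fluorescence at least double controls; inactive = too little inhibition in most replicates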
Target sequence (Q9XUB2 whole entry, looked up): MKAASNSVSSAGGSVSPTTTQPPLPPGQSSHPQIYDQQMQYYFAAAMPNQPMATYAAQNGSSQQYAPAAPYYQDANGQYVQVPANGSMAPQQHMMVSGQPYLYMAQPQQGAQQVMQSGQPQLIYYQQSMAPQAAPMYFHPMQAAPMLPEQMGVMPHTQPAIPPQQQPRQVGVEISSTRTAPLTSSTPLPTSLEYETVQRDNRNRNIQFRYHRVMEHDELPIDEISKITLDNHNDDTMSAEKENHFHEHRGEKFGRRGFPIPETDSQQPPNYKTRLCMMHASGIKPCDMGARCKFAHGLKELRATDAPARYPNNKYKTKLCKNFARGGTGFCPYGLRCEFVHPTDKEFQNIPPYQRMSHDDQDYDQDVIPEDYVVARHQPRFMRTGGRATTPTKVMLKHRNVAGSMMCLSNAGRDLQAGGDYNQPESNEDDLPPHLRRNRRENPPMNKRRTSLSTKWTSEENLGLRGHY
GLD-1 TGE inh – GLD-1/TGE RNA complex disruptors, primary screen, biochemical, fluorescence polarization; AID 2280, 2010; purified GLD-1 + fluorescein TGE RNA; inhibition, % at 5.96 µM; Female germline-specific tumor suppressor gld-1 (Caenorhabditis elegans), Q17339; 0.44% of 320,000 active;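 active = percent inhibition above a per-plate cutoff, the plate mean of test compounds plus 3 SD, cut at about 30% in these data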
Of the large screens only hits and unclear results are named; the others gave an inactive call.

O=C(N/N=C/c1ccccc1O)NC12CC3CC(CC(C3)C1)C2	none (no result: EBV gp42 inh)
Nc1c(Cl)ncnc1NCCc1ccc(O)cc1	none
OC(c1ccccc1)(c1nc(-c2ccc3c(c2)OCO3)cs1)C(F)(F)F (stereo not given)	none (no result: MCL1 BIM primary, Bcl-xL primary, EBV gp42 inh, MEX-5 binding, GLD-1 TGE inh)
O=C(Nc1nc2n(n1)C(c1ccccc1)C=C(c1ccccc1)N2)c1ccco1 (stereo not given)	MCL1 BIM primary 40
CC1=C(C#N)c2nc(N)c(C#N)c(C)c2/C1=C\c1ccc(OCC(=O)O)c(Cl)c1	Bcl-xL primary 37
CCOC(=O)Nc1nn(-c2ccc(C)cc2)c(=O)c(C#N)c1C	none
O=C(CCS(=O)(=O)c1ccccc1)Nc1ccc(-c2nc3ccccc3s2)c(O)c1	Bcl-xL primary 36
C#CC[N+](C)(C)CCN1C(=O)C2C(c3ccccc3)C=CC(c3ccccc3)C2C1=O (stereo not given)	none
Cc1ccccc1-c1nnc(CN2CCC(C)CC2)o1	GLD-1 TGE inh 37 (no result: EBV gp42 inh)
Nc1ccc2nc(Cc3ccccc3)[nH]c2c1	GLD-1 TGE inh 76
O=C(N/N=C/c1cc(Cl)cc([N+](=O)[O-])c1O)c1ccc2c(c1)OCO2	MEX-5 binding -31 (no result: EBV gp42 inh)
CCN(CC)c1ccc(N=Nc2ncn[nH]2)cc1	MEX-5 binding -52
COc1ccc(N2CCN(C(CNC(=O)c3ccco3)c3cccnc3)CC2)cc1 (stereo not given)	none
CCOC(=O)Cn1c(=O)oc2cc(S(=O)(=O)NCc3ccccn3)ccc21	E coli Lon inh 25.9
Cc1ccc(/C=c2\sc3nc(-c4ccccc4Br)nn3c2=O)o1	none
CCN1CCN(c2nc3c(C)cccn3c(=O)c2/C=C(\C#N)S(=O)(=O)c2ccc(C)cc2)CC1	MCL1 BIM primary 48, Bcl-xL primary 52
CCN(CC)S(=O)(=O)c1cccc(NC(=O)c2ccc(SC)cc2OC)c1	none
O=C(NCc1cc(Cl)cc(Cl)c1)c1ccc2nc(COCCO)[nH]c2c1	none (no result: MCL1 BIM primary, Bcl-xL primary, EBV gp42 inh, MEX-5 binding, GLD-1 TGE inh)
COCCCn1c(N)c(-c2nc3ccccc3n2C)c2nc3ccccc3nc21	MEX-5 binding -34
O=C1c2c(O)cccc2Cc2cccc(O)c21	Bcl-xL primary 31 (no result: EBV gp42 inh, MEX-5 binding)
CCCNC(=O)CCn1nc(-c2ccc(C)cc2)c2ccccc2c1=O	Bcl-xL primary 34.1 (no result: EBV gp42 inh)
c1ccc2[nH]c(CN3CCOCC3)nc2c1	none
O=C(NCCc1ccc(Cl)cc1)C1CCC(=O)N(C2CCCCCC2)C1 (stereo not given)	Bcl-xL primary 135 (no result: EBV gp42 inh)
O=C(Cn1cnc2scc(-c3cccc([N+](=O)[O-])c3)c2c1=O)NCc1ccco1	EBV gp42 inh 66
CC[C@]12c3[nH]c4cc(CCC(=O)N(C)C)ccc4c3CCN1C(=O)[C@@H](CC(=O)NC(C)(C)C)C[C@@H]2C(=O)N1CCN(C(=O)c2ccco2)CC1	none (no result: MCL1 BIM primary, Bcl-xL primary, EBV gp42 inh, MEX-5 binding, GLD-1 TGE inh)
CC(C)(C)NC(=O)Cn1c(=O)n(CC(=O)NC(C)(C)C)c2ccccc21	none
CCCCCn1c(N)c(-c2nc3ccccc3o2)c2c([N+](=O)[O-])nn(CC)c(=O)c21	EBV gp42 inh 55
N#C/C(=C\C=C\c1ccccc1)c1nc(-c2ccc3c(c2)OCO3)cs1	EBV gp42 inh 156
CCOc1ccc(Cc2c(C)[nH]c3ccc(C(=O)O)cc3c2=S)cc1	Bcl-xL primary 31 (no result: EBV gp42 inh)
Cc1onc(-c2c(F)cccc2Cl)c1C(=O)NCc1ccccc1	none (no result: EBV gp42 inh)
O=C1c2cccc3cccc(c23)C(=O)N1CCN1CCN(CC(O)COCc2ccc(Cl)cc2)CC1 (stereo not given)	none
NC(=O)c1c(NC(=O)C2COc3ccccc3O2)sc2c1CCN(Cc1ccccc1)C2 (stereo not given)	MEX-5 binding -62
COC(=O)CCC(=O)OC1(C)C(=O)C2=CN(Cc3ccco3)C(c3ccc(OC)cc3)=CC2=C(Br)C1=O (stereo not given)	MCL1 BIM primary 49, Bcl-xL primary 52, MEX-5 binding -37, GLD-1 TGE inh 44 (no result: E coli Lon inh, EBV gp42 inh)
CCc1c(C)[nH]c2ccc(OC)cc2c1=S	none (no result: MCL1 BIM primary, Bcl-xL primary, MEX-5 binding, GLD-1 TGE inh)
Cc1ccc(-n2cccc2/C=C2\C(=N)N3N=C(c4ccco4)SC3=NC2=O)cc1	EBV gp42 inh 67
CSCCC(NC(=O)c1ccccc1Cl)C(=O)N(C)CC(=O)Nc1ccc(N2CCOCC2)cc1 (stereo not given)	none (no result: EBV gp42 inh)
CCCCCCOC(=O)C(C#N)c1nc2ccccc2nc1N1CCOCC1 (stereo not given)	EBV gp42 inh 99
Clc1ccccc1C1Nc2cccc3cccc(c23)N1	Bcl-xL primary 38 (no result: EBV gp42 inh)
N#CC(C(=O)NCc1ccccc1)c1nc2ccccc2nc1N1CCCC1 (stereo not given)	MEX-5 binding -97
Cc1cccc2cc(/C=C3\N=C(c4ccccc4)OC3=O)c(N3CCOCC3)nc12	EBV gp42 inh 135
O=C(Nc1ccc(S(=O)(=O)N2CCCC2)cc1)c1ccc(F)cc1	none (no result: MCL1 BIM primary, Bcl-xL primary, EBV gp42 inh, MEX-5 binding, GLD-1 TGE inh)
Cc1ccc(C(NC(=O)C2CCCCC2)c2c(O)ccc3ccccc23)cc1 (stereo not given)	EBV gp42 inh 60
CC1(OC(=O)c2ccc(Cl)nc2)C(=O)C=C2C=C(c3ccsc3)OC=C2C1=O (stereo not given)	none (no result: E coli Lon inh, EBV gp42 inh)
CCc1ccc[n+](-c2[nH]c(=O)sc2/C=N/N=C(\[O-])CCn2c3ccccc3c3ccccc32)c1	none
Oc1cc2c(cc1O)C(c1ccccc1)CNCC2 (stereo not given)	MEX-5 binding -30.3 (no result: EBV gp42 inh)
CC12C(=O)N(c3ccc(C(=O)N4CCOCC4)cc3)C(=O)C1C1c3ccccc3C2c2ccccc21 (stereo not given)	none (no result: E coli Lon inh)
CCCCN1C2=C(C(=O)CCC2)C(c2ccc(Cl)c(Cl)c2)C2=C1c1ccccc1C2=O (stereo not given)	MCL1 BIM primary 43, Bcl-xL primary 44
COc1cc2c(cc1OC)C(c1ccc(-c3ccc(Cl)c(Cl)c3)o1)=NCC2	MEX-5 binding -35
CC(=O)N1c2ccc(S(=O)(=O)N3CCCC(C(=O)Nc4ccc(F)cc4)C3)cc2CC1C (stereo not given)	Bcl-xL primary 73.1 (no result: EBV gp42 inh)
NS(=O)(=O)c1ccc(Nc2nc(-c3ccc(O)cc3O)cs2)cc1	MEX-5 binding -45
C=CCOc1ccc(C2C(C(=O)c3ccco3)=C(O)C(=O)N2CCCN(CC)CC)cc1 (stereo not given)	none
C=Cc1c(C)c2cc3[nH]c(cc4nc(cc5nc(cc1[nH]2)C(C)=C5CCC(=O)O)C(CCC(=O)O)=C4C)c(C)c3C=C	MCL1 BIM primary 82.8, MEX-5 binding -41.8 (no result: EBV gp42 inh)
NC(=O)c1sc2nnc(-c3ccccc3)c(-c3ccccc3)c2c1N	MEX-5 binding -53
C=CCN1C=C2C(=O)C(C)(OC(=O)c3ccco3)C(=O)C(C=C)=C2C=C1C1CC1 (stereo not given)	Bcl-xL primary 32 (no result: E coli Lon inh, EBV gp42 inh)
CN1CC2(Cc3c1ccc1ccccc31)C(=O)OC(C)(C)OC2=O	none (no result: MEX-5 binding)
CNC(=S)N1CCN(c2nc3ccccc3s2)CC1	none
COc1cccc(NC(=O)C(C)SCc2ccccc2)c1 (stereo not given)	none
CCOC(=O)c1cc(OC(C)=O)c2ccc(OC)c(OC)c2c1	none (no result: MCL1 BIM primary, Bcl-xL primary, EBV gp42 inh, MEX-5 binding, GLD-1 TGE inh)

Source: PubChem BioAssay (several laboratories)
